# From PMC11062922 (Nature Chemical Biology, 2023)
# Like-named read-outs stand apart in the source and are kept apart here.
# Legend:
# Details in all cases: read-out: apparent Kd, n = 1
# NUAK2 = system: NUAK2
# PAK6 = system: PAK6
# RET = system: RET
# [1] = compound concentrations:100 nM and 1000 nM (sheet 'Lestaurtinib' of Supplementary Table 1),run:Lestaurtinib_03252_R1,Plate:MR032
# [2] = compound concentrations:100 nM and 1000 nM (sheet 'Lestaurtinib' of Supplementary Table 1),run:Lestaurtinib_03260_R2,Plate:MR033
# [3] = compound concentrations:100 nM and 1000 nM (sheet 'Lestaurtinib' of Supplementary Table 1),run:Lestaurtinib_02339_R2,Plate:MR001
# [4] = compound concentrations:100 nM and 1000 nM (sheet 'Lestaurtinib' of Supplementary Table 1),run:Lestaurtinib_02364_R3,Plate:MR002
# [5] = compound concentrations:100 nM and 1000 nM (sheet 'Lestaurtinib' of Supplementary Table 1),run:Lestaurtinib_02367_R3,Plate:MR003
# [6] = compound concentrations:100 nM and 1000 nM (sheet 'Lestaurtinib' of Supplementary Table 1),run:Lestaurtinib_02381_R3,Plate:MR004
# [7] = compound concentrations:100 nM and 1000 nM (sheet 'Lestaurtinib' of Supplementary Table 1),run:Lestaurtinib_02422_R3,Plate:MR006
# [8] = compound concentrations:100 nM and 1000 nM (sheet 'Lestaurtinib' of Supplementary Table 1),run:Lestaurtinib_02437_R1,Plate:MR007
substance,measurement,setting,value
Lestaurtinib,potency estimated from few doses,"NUAK2; compound concentrations:100 nM and 1000 nM (sheet 'Lestaurtinib' of Supplementary Table 1),run:Lestaurtinib_03172_R1,Plate:MR031",98.7 nM
same,potency estimated from few doses,NUAK2; [1],45.5 nM
same,potency estimated from few doses,"NUAK2; compound concentrations:100 nM and 1000 nM (sheet 'Lestaurtinib' of Supplementary Table 1),run:Lestaurtinib_03252_R2,Plate:MR032",831 nM
same,potency estimated from few doses,NUAK2; [2],387 nM
same,potency estimated from few doses,PAK6; [3],151 nM
same,potency estimated from few doses,"PAK6; compound concentrations:100 nM and 1000 nM (sheet 'Lestaurtinib' of Supplementary Table 1),run:Lestaurtinib_02364_R2,Plate:MR002",137 nM
same,potency estimated from few doses,PAK6; [4],91000 nM
same,potency estimated from few doses,PAK6; [5],89.2 nM
same,potency estimated from few doses,"PAK6; compound concentrations:100 nM and 1000 nM (sheet 'Lestaurtinib' of Supplementary Table 1),run:Lestaurtinib_02381_R1,Plate:MR004",771 nM
same,potency estimated from few doses,PAK6; [6],136 nM
same,potency estimated from few doses,"PAK6; compound concentrations:100 nM and 1000 nM (sheet 'Lestaurtinib' of Supplementary Table 1),run:Lestaurtinib_02407_R1,Plate:MR005",1800 nM
same,potency estimated from few doses,"PAK6; compound concentrations:100 nM and 1000 nM (sheet 'Lestaurtinib' of Supplementary Table 1),run:Lestaurtinib_02407_R2,Plate:MR005",521 nM
same,potency estimated from few doses,"PAK6; compound concentrations:100 nM and 1000 nM (sheet 'Lestaurtinib' of Supplementary Table 1),run:Lestaurtinib_02407_R3,Plate:MR005",1490 nM
same,potency estimated from few doses,PAK6; [7],1350 nM
same,potency estimated from few doses,PAK6; [8],42.8 nM
same,potency estimated from few doses,"PAK6; compound concentrations:100 nM and 1000 nM (sheet 'Lestaurtinib' of Supplementary Table 1),run:Lestaurtinib_02437_R2,Plate:MR007",638 nM
same,potency estimated from few doses,"PAK6; compound concentrations:100 nM and 1000 nM (sheet 'Lestaurtinib' of Supplementary Table 1),run:Lestaurtinib_02437_R3,Plate:MR007",165 nM
same,potency estimated from few doses,"PAK6; compound concentrations:100 nM and 1000 nM (sheet 'Lestaurtinib' of Supplementary Table 1),run:Lestaurtinib_02438_R2,Plate:MR008",113 nM
same,potency estimated from few doses,"PAK6; compound concentrations:100 nM and 1000 nM (sheet 'Lestaurtinib' of Supplementary Table 1),run:Lestaurtinib_02443_R1,Plate:MR009",830 nM
same,potency estimated from few doses,"PAK6; compound concentrations:100 nM and 1000 nM (sheet 'Lestaurtinib' of Supplementary Table 1),run:Lestaurtinib_02443_R2,Plate:MR009",1300 nM
same,potency estimated from few doses,"PAK6; compound concentrations:100 nM and 1000 nM (sheet 'Lestaurtinib' of Supplementary Table 1),run:Lestaurtinib_02443_R3,Plate:MR009",169 nM
same,potency estimated from few doses,"PAK6; compound concentrations:100 nM and 1000 nM (sheet 'Lestaurtinib' of Supplementary Table 1),run:Lestaurtinib_02473_R3,Plate:MR010",121 nM
same,potency estimated from few doses,"PAK6; compound concentrations:100 nM and 1000 nM (sheet 'Lestaurtinib' of Supplementary Table 1),run:Lestaurtinib_02482_R2,Plate:MR011",852 nM
same,potency estimated from few doses,"PAK6; compound concentrations:100 nM and 1000 nM (sheet 'Lestaurtinib' of Supplementary Table 1),run:Lestaurtinib_02482_R3,Plate:MR011",797 nM
same,potency estimated from few doses,"PAK6; compound concentrations:100 nM and 1000 nM (sheet 'Lestaurtinib' of Supplementary Table 1),run:Lestaurtinib_02487_R1,Plate:MR012",1690 nM
same,potency estimated from few doses,"PAK6; compound concentrations:100 nM and 1000 nM (sheet 'Lestaurtinib' of Supplementary Table 1),run:Lestaurtinib_02487_R3,Plate:MR012",100 nM
same,potency estimated from few doses,"PAK6; compound concentrations:100 nM and 1000 nM (sheet 'Lestaurtinib' of Supplementary Table 1),run:Lestaurtinib_02496_R2,Plate:MR013",1370 nM
same,potency estimated from few doses,"PAK6; compound concentrations:100 nM and 1000 nM (sheet 'Lestaurtinib' of Supplementary Table 1),run:Lestaurtinib_02496_R3,Plate:MR013",1590 nM
same,potency estimated from few doses,"PAK6; compound concentrations:100 nM and 1000 nM (sheet 'Lestaurtinib' of Supplementary Table 1),run:Lestaurtinib_02566_R1,Plate:MR014",49.6 nM
same,potency estimated from few doses,"PAK6; compound concentrations:100 nM and 1000 nM (sheet 'Lestaurtinib' of Supplementary Table 1),run:Lestaurtinib_02566_R3,Plate:MR014",35.1 nM
same,potency estimated from few doses,"PAK6; compound concentrations:100 nM and 1000 nM (sheet 'Lestaurtinib' of Supplementary Table 1),run:Lestaurtinib_02572_R3,Plate:MR015",1350 nM
same,potency estimated from few doses,"PAK6; compound concentrations:100 nM and 1000 nM (sheet 'Lestaurtinib' of Supplementary Table 1),run:Lestaurtinib_02577_R1,Plate:MR016",1350 nM
same,potency estimated from few doses,"PAK6; compound concentrations:100 nM and 1000 nM (sheet 'Lestaurtinib' of Supplementary Table 1),run:Lestaurtinib_02584_R1,Plate:MR017",953 nM
same,potency estimated from few doses,"PAK6; compound concentrations:100 nM and 1000 nM (sheet 'Lestaurtinib' of Supplementary Table 1),run:Lestaurtinib_02584_R3,Plate:MR017",896 nM
same,potency estimated from few doses,"PAK6; compound concentrations:100 nM and 1000 nM (sheet 'Lestaurtinib' of Supplementary Table 1),run:Lestaurtinib_02601_R2,Plate:MR018",846 nM
same,potency estimated from few doses,"PAK6; compound concentrations:100 nM and 1000 nM (sheet 'Lestaurtinib' of Supplementary Table 1),run:Lestaurtinib_02601_R3,Plate:MR018",974 nM
same,potency estimated from few doses,"PAK6; compound concentrations:100 nM and 1000 nM (sheet 'Lestaurtinib' of Supplementary Table 1),run:Lestaurtinib_02606_R1,Plate:MR019",1440 nM
same,potency estimated from few doses,"PAK6; compound concentrations:100 nM and 1000 nM (sheet 'Lestaurtinib' of Supplementary Table 1),run:Lestaurtinib_02606_R2,Plate:MR019",722 nM
same,potency estimated from few doses,"PAK6; compound concentrations:100 nM and 1000 nM (sheet 'Lestaurtinib' of Supplementary Table 1),run:Lestaurtinib_02624_R1,Plate:MR020",730 nM
same,potency estimated from few doses,"PAK6; compound concentrations:100 nM and 1000 nM (sheet 'Lestaurtinib' of Supplementary Table 1),run:Lestaurtinib_02624_R2,Plate:MR020",686 nM
same,potency estimated from few doses,"PAK6; compound concentrations:100 nM and 1000 nM (sheet 'Lestaurtinib' of Supplementary Table 1),run:Lestaurtinib_02624_R3,Plate:MR020",783 nM
same,potency estimated from few doses,"PAK6; compound concentrations:100 nM and 1000 nM (sheet 'Lestaurtinib' of Supplementary Table 1),run:Lestaurtinib_02748_R1,Plate:MR024",896 nM
same,potency estimated from few doses,"PAK6; compound concentrations:100 nM and 1000 nM (sheet 'Lestaurtinib' of Supplementary Table 1),run:Lestaurtinib_02752_R1,Plate:MR025",793 nM
same,potency estimated from few doses,"PAK6; compound concentrations:100 nM and 1000 nM (sheet 'Lestaurtinib' of Supplementary Table 1),run:Lestaurtinib_02752_R2,Plate:MR025",782 nM
same,potency estimated from few doses,"PAK6; compound concentrations:100 nM and 1000 nM (sheet 'Lestaurtinib' of Supplementary Table 1),run:Lestaurtinib_02752_R3,Plate:MR025",799 nM
same,potency estimated from few doses,"PAK6; compound concentrations:100 nM and 1000 nM (sheet 'Lestaurtinib' of Supplementary Table 1),run:Lestaurtinib_02765_R2,Plate:MR026",766 nM
same,potency estimated from few doses,"PAK6; compound concentrations:100 nM and 1000 nM (sheet 'Lestaurtinib' of Supplementary Table 1),run:Lestaurtinib_02766_R1,Plate:MR027",519 nM
same,potency estimated from few doses,"PAK6; compound concentrations:100 nM and 1000 nM (sheet 'Lestaurtinib' of Supplementary Table 1),run:Lestaurtinib_02766_R2,Plate:MR027",66 nM
same,potency estimated from few doses,"PAK6; compound concentrations:100 nM and 1000 nM (sheet 'Lestaurtinib' of Supplementary Table 1),run:Lestaurtinib_02766_R3,Plate:MR027",696 nM
same,potency estimated from few doses,"PAK6; compound concentrations:100 nM and 1000 nM (sheet 'Lestaurtinib' of Supplementary Table 1),run:Lestaurtinib_02768_R1,Plate:MR028",996 nM
same,potency estimated from few doses,"PAK6; compound concentrations:100 nM and 1000 nM (sheet 'Lestaurtinib' of Supplementary Table 1),run:Lestaurtinib_02795_R1,Plate:MR022",648 nM
same,potency estimated from few doses,"PAK6; compound concentrations:100 nM and 1000 nM (sheet 'Lestaurtinib' of Supplementary Table 1),run:Lestaurtinib_02795_R2,Plate:MR022",528 nM
same,potency estimated from few doses,"PAK6; compound concentrations:100 nM and 1000 nM (sheet 'Lestaurtinib' of Supplementary Table 1),run:Lestaurtinib_02795_R3,Plate:MR022",1440 nM
same,potency estimated from few doses,"PAK6; compound concentrations:100 nM and 1000 nM (sheet 'Lestaurtinib' of Supplementary Table 1),run:Lestaurtinib_02802_R1,Plate:MR029",604 nM
same,potency estimated from few doses,"PAK6; compound concentrations:100 nM and 1000 nM (sheet 'Lestaurtinib' of Supplementary Table 1),run:Lestaurtinib_02802_R3,Plate:MR029",85.9 nM
same,potency estimated from few doses,"PAK6; compound concentrations:100 nM and 1000 nM (sheet 'Lestaurtinib' of Supplementary Table 1),run:Lestaurtinib_02896_R1,Plate:MR030",541 nM
same,potency estimated from few doses,"PAK6; compound concentrations:100 nM and 1000 nM (sheet 'Lestaurtinib' of Supplementary Table 1),run:Lestaurtinib_02896_R2,Plate:MR030",1310 nM
same,potency estimated from few doses,"PAK6; compound concentrations:100 nM and 1000 nM (sheet 'Lestaurtinib' of Supplementary Table 1),run:Lestaurtinib_02896_R3,Plate:MR030",785 nM
same,potency estimated from few doses,"PAK6; compound concentrations:100 nM and 1000 nM (sheet 'Lestaurtinib' of Supplementary Table 1),run:Lestaurtinib_03172_R2,Plate:MR031",581 nM
same,potency estimated from few doses,PAK6; [1],825 nM
same,potency estimated from few doses,"PAK6; compound concentrations:100 nM and 1000 nM (sheet 'Lestaurtinib' of Supplementary Table 1),run:Lestaurtinib_03260_R1,Plate:MR033",744 nM
same,potency estimated from few doses,PAK6; [2],805 nM
same,potency estimated from few doses,RET; [3],240 nM
same,potency estimated from few doses,RET; [4],273 nM
same,potency estimated from few doses,"RET; compound concentrations:100 nM and 1000 nM (sheet 'Lestaurtinib' of Supplementary Table 1),run:Lestaurtinib_02367_R1,Plate:MR003",274 nM
same,potency estimated from few doses,"RET; compound concentrations:100 nM and 1000 nM (sheet 'Lestaurtinib' of Supplementary Table 1),run:Lestaurtinib_02367_R2,Plate:MR003",260 nM
same,potency estimated from few doses,RET; [5],265 nM
same,potency estimated from few doses,"RET; compound concentrations:100 nM and 1000 nM (sheet 'Lestaurtinib' of Supplementary Table 1),run:Lestaurtinib_02381_R2,Plate:MR004",218 nM
same,potency estimated from few doses,RET; [6],113 nM
same,potency estimated from few doses,"RET; compound concentrations:100 nM and 1000 nM (sheet 'Lestaurtinib' of Supplementary Table 1),run:Lestaurtinib_02422_R1,Plate:MR006",162 nM
same,potency estimated from few doses,RET; [7],269 nM
same,potency estimated from few doses,RET; [8],142 nM
